Assay [1] is described as follows: S16 Schwann cell PMP22 intronic element firefly luciferase assay (AID 624032). Note: nearly all actives have a fitted effect of over 30% in size. Put shortly: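 Rat S16 Schwann cells stably carrying firefly luciferase driven by a PMP22 intronic element, in 10% FBS, treated 24 h at 37 C. ONE-Glo luminescence normalized to PTC124 control and DMSO (0%); curves classed by r2, magnitude and activity.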
Assay [2] has as its system CP268. The assay is described as follows: qHTS profiling for inhibitors of Plasmodium falciparum proliferation (AID 504749). Note: nearly all actives have a fitted effect of over 60% in size. Note: potency is the fitted concentration of half-maximal effect. The settings on record: P. falciparum in erythrocytes, SYBR Green DNA, 72 h; series mostly up to 12.8 µM. In outline: (§1)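 SYBR Green fluorescence (ex 485 nm, em 535 nm) reports parasite DNA after 72 h compound exposure of infected red cells at 0.3% parasitemia, 2.5% hematocrit; signal normalized to 0.29 uM artemisinin and vehicle wells.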

The test system of assay [3] is DFO2036. The description is as above. The settings on record: P. falciparum in erythrocytes, SYBR Green DNA, 72 h; series mostly up to 12.8 µM. In outline:
as §1

Assay [4] relates to DIV14. The assay is described as above. The settings on record: P. falciparum in erythrocytes, SYBR Green DNA, 72 h; series mostly up to 12.8 µM. In outline:
as §1

Assay [5] deals with DIV17. The assay is described as above. The settings on record: P. falciparum in erythrocytes, SYBR Green DNA, 72 h; series mostly up to 12.8 µM. Put shortly: as §1
Assay [6] relates to W2. Described as above. The settings on record: P. falciparum in erythrocytes, SYBR Green DNA, 72 h; series mostly up to 12.8 µM. Put shortly:
as §1

The nature of assay [7]: qHTS Assay for Identification of Small Molecule Antagonists for NFkB Signaling Pathway (AID 895; active = well fitted inhibition curve with a large enough effect in the signal ratio, with a control signal flat, not every such curve was filed as active; the % refers to the signal ratio). In outline: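 ME-180 NFkB-bla cells (beta-lactamase under NFkB response element), plated overnight, treated with compound then 10 pM TNF alpha (about EC50) for 5 hrs at 37 C. LiveBLAzer FRET read at 460/530 nm emission, 405 nm excitation.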
In assay [8] the target is Muscarinic acetylcholine receptor M1 (Rattus norvegicus) (UniProt P08482). The assay can be described thus: qHTS Assay for Antagonists of Acetylcholine Muscarinic M1 Receptor: Kinetic Measurement of Intracellular Calcium Response (AID 943).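 Note: Fluo-4 calcium signal as peak divided by basal fluorescence over 4 min; nearly all actives have a fitted effect of over 75% in size.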 Put shortly:
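Read-out: peak over basal Fluo-4 fluorescence, kinetic at 1 Hz for 4 min after EC80 carbachol (100 nM final). Rat M1-CHO cells, dye loaded 1 h at 37C, compound added 10 min before agonist.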

For assay [9] the target is unchanged. The assay can be described thus: qHTS Assay for Antagonists of Acetylcholine Muscarinic M1 Receptor: Measurement of IP-One Response (AID 944). Note: nearly all actives have a fitted effect of over 75% in size. Put shortly: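 Read-out: HTRF competition between d2-IP1 and Eu-cryptate anti-IP1 antibody, emission 620 and 665 nm. Stimulus was carbachol, EC80 (200 nM), for 30 min in M1-CHO cells (rat receptor), after 10 min compound pre-treatment.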

For assay [10], the target named is Pyruvate kinase (Leishmania mexicana) (UniProt Q27686). The assay can be described thus: qHTS Validation Assay for Activators of Leishmania Mexicana Pyruvate Kinase (AID 959). The settings on record: purified L. mexicana pyruvate kinase, enzyme activity. In outline: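 Pyruvate kinase activity of E451W LmPYK (0.2 nM) was followed as ATP output after 1 h at room temperature with 0.5 mM PEP and 0.1 mM ADP, detected by PKLight luminescence.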

The nature of assay [11]: S16 Schwann cell PMP22 intronic element beta-lactamase assay (AID 624044; calls by dose curve; note: nearly all actives have a fitted effect of over 15% in size). Put shortly: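 Beta-lactamase reporter under a PMP22 intronic regulatory element in stable S16 rat Schwann cells; 24 h compound exposure. 460 nm blue signal normalized between DMSO (0%) and potassium clavulanate, with 535 nm FRET tracking viability; curves classed by r2 and response.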
For assay [12], the system named is 7G8. The assay can be described thus: qHTS profiling for inhibitors of Plasmodium falciparum proliferation (AID 504749). Note: nearly all actives have a fitted effect of over 60% in size. Note: potency is the fitted concentration of half-maximal effect. The settings on record: P. falciparum in erythrocytes, SYBR Green DNA, 72 h; series mostly up to 12.8 µM. In outline: as §1
The subject of assay [13] is CP297. The description is as above. The settings on record: P. falciparum in erythrocytes, SYBR Green DNA, 72 h; series mostly up to 12.8 µM. In outline:
as §1

Assay [14] has as its system ICS. The assay is described as above. The settings on record: P. falciparum in erythrocytes, SYBR Green DNA, 72 h; series mostly up to 12.8 µM. In outline: as §1
Assay [15] concerns the target Pyruvate kinase PKM (Homo sapiens) (UniProt P14618). The assay is described as follows: qHTS Assay for Inhibitors of Human Muscle Pyruvate Kinase (AID 958). Put shortly:
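PKM2, human, >95% pure, 0.1 nM; PEP 0.5 mM (Km), ADP 0.1 mM; 50 mM imidazole pH 7.2, 50 mM KCl, 0.01% Tween 20, 0.05% BSA; 1 h RT; luciferase luminescence readout.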

Assay [16] addresses Tyrosyl-DNA phosphodiesterase 1 (Homo sapiens) (UniProt Q9NUW8). The assay can be described thus: Confirmation Assay for Inhibitors of Tyrosyl-DNA Phosphodiesterase (TDP1) (AID 489007). Note: potency is the fitted concentration of half-maximal effect; nearly all actives have a fitted effect of over 40% in size. The settings on record: recombinant human TDP1 enzymatic activity, dose-response. In outline: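 AlphaScreen read-out: streptavidin donor and anti-FITC acceptor beads (10 ug/ml) bind intact substrate, so Tdp1 removal of tyrosine-FITC lowers signal. Enzyme 1 nM, substrate 15 nM, 5 min reaction at room temperature after 15 min compound preincubation.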

Molecules are shown by their SMILES. Inconclusive results are not listed. The source made the active and inactive calls. Unless noted, calls come from the whole dose curve; as a rule, active = well fitted curve in the direction sought with a large enough effect; inconclusive = small, poorly fitted or top-dose-only effect, or another doubt; inactive = no such curve, though single readings can be large; an effect the other way counts as inactive or inconclusive.

Pyruvate kinase (Leishmania mexicana), sequence (Q27686 2-499 E452W): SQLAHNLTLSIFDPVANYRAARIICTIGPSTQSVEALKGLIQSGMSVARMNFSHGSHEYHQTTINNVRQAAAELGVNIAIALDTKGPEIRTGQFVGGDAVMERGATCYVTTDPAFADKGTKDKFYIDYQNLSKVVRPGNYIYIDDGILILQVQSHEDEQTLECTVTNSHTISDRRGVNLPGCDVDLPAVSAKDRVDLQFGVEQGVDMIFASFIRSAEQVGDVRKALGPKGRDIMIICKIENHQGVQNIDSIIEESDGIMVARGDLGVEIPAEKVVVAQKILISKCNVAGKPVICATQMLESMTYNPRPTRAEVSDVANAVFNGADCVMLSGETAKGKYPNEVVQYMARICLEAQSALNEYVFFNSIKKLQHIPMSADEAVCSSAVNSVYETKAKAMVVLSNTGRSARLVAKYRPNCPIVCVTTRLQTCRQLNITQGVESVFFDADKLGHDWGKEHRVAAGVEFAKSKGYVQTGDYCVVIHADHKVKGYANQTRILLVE
Muscarinic acetylcholine receptor M1 (Rattus norvegicus), sequence (P08482 whole entry, looked up): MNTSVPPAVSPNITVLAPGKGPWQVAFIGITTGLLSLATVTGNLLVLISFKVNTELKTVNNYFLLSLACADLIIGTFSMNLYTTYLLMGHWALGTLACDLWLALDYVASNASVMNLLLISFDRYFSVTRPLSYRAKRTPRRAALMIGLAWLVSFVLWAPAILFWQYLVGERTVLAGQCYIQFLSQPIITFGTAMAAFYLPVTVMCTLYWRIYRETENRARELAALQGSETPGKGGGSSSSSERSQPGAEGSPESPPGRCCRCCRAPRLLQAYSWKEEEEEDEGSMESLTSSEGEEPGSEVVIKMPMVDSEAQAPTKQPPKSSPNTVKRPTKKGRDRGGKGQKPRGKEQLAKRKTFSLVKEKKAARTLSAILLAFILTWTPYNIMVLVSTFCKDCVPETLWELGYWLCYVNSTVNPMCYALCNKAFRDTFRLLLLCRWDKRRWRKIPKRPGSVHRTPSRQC
Tyrosyl-DNA phosphodiesterase 1 (Homo sapiens), sequence (Q9NUW8 whole entry, looked up): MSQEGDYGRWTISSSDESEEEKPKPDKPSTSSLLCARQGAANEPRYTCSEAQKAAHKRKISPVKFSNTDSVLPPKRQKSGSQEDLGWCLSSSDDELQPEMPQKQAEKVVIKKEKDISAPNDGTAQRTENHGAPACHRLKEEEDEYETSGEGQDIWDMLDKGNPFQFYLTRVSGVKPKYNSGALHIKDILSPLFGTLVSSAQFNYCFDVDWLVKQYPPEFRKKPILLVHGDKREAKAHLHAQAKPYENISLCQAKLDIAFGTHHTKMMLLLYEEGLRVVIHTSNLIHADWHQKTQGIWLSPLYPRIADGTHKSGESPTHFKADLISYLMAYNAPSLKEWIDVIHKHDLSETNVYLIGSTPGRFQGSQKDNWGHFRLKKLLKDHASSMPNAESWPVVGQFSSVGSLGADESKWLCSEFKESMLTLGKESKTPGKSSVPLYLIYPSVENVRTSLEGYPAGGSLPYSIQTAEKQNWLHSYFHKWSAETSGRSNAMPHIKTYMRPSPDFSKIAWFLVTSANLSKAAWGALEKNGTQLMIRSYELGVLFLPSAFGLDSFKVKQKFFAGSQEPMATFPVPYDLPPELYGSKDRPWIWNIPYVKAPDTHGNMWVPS
Pyruvate kinase PKM (Homo sapiens), sequence (P14618 whole entry, looked up): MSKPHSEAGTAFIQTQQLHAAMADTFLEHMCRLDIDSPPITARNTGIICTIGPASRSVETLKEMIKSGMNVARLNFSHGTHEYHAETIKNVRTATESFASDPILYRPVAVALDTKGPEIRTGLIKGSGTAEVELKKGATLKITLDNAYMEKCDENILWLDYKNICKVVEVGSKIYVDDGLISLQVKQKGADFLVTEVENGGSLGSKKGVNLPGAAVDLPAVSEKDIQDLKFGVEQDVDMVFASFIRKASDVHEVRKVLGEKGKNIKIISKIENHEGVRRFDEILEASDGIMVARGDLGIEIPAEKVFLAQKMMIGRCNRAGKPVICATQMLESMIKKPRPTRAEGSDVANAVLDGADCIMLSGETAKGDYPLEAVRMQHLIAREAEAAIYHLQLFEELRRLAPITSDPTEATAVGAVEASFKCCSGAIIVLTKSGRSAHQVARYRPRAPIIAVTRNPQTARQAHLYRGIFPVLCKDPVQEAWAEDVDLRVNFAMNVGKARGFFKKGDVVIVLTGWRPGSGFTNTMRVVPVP

Consider `CN1CCCC[C@@H]1CCN1c2ccccc2Sc2ccc(S(C)=O)cc21` (stereo partly drawn), for which the Potency entry in [1], in assay [2], in assay [3], in assay [4], in assay [5] and in [6] was “inactive” each time.
For the compound `CC(=O)OCC1=C(C(=O)O)N2C(=O)[C@@H](NC(=O)CSc3ccncc3)[C@@H]2SC1`, the Potency entry in assay [7], in assay [8], in [9], in assay [1], in assay [12] and in assay [2] was “inactive” throughout. Moreover, the Potency entry in assay [13], in assay [4], in assay [5], in assay [14] and in [6] was “inactive” in each case. The Potency in [10] was 15.8 µM (active). Also, in assay [11], the call was inactive.
As for `CC[C@@]12CCCN3CCc4c(n(c5ccccc45)C(=O)C1)[C@H]32`, the Potency result in [1] is “inactive”.
Turning to `CCCN(CCC)C(=O)[C@@H](CCC(=O)O)NC(=O)c1ccccc1`, the Potency entry in assay [1], in assay [12], in assay [2], in [3], in [4] and in [5] was “inactive” each time. For the same compound, the Potency entry in assay [14] and in [6] was “inactive” each time.
With `CO/N=C(\C(=O)N[C@@H]1C(=O)N2C(C(=O)O)=C(COC(C)=O)CS[C@@H]12)c1csc(N)n1`, the Potency entry in assay [7], in assay [9], in [1], in assay [12], in assay [2] and in assay [13] was “inactive” each time. Further, the Potency result in assay [4], in assay [5], in assay [14] and in [6] was “inactive” in each case. The compound was classed as inactive in [15] and in [11]. For the same compound, the Potency in assay [10] was 25.1 µM (active).
Regarding `CC(C)NC[C@H](O)c1cc(O)cc(O)c1`, the Potency result in assay [12], in [2], in assay [13], in assay [4], in assay [5] and in assay [14] was “inactive” each time. Also, the Potency result in assay [6] is “inactive”.
Take `CCn1cc(C(=O)O)c(=O)c2cc(F)c(N3CCN[C@@H](C)C3)c(F)c21`: the Potency result in assay [9], in [1], in assay [12], in assay [13], in assay [3] and in [4] was “inactive” in each case. Further, the Potency result in assay [5], in assay [14] and in assay [6] was “inactive” each time.
On to `C[C@@H](C[N+](C)(C)C)OC(N)=O`, for which the Potency result in assay [7], in assay [8] and in [9] was “inactive” in each case.
Take `C[C@@H](CCc1ccccc1)NC[C@H](O)c1ccc(O)c(C(N)=O)c1`: the Potency result in assay [9], in assay [1], in assay [2] and in assay [13] was “inactive” in each case. Moreover, the Potency in assay [12] was 11.2 µM (active).
With `NC(=O)c1cc[n+](CC2=C(C(=O)O)N3C(=O)[C@@H](NC(=O)[C@H](c4ccccc4)S(=O)(=O)[O-])[C@@H]3SC2)cc1`, the Potency entry in assay [7], in [8] and in assay [1] was “inactive” in each case. In addition, the Potency is 3.16 µM (active) in [10]; 12.6 µM (active) in assay [16]; 0.178 µM (active) in assay [12]; 4.05 µM (active) in [2]; 6.42 µM (active) in [13]; 0.721 µM (active) in [4]. Also, the Potency in assay [5] is 0.572 µM (active); in assay [14], 0.355 µM (active); in assay [6], 0.51 µM (active).
Consider `CC(C)(C)NC[C@H](O)c1cc(O)cc(O)c1`, for which the Potency entry in [12], in [2], in [13], in [5], in assay [14] and in assay [6] was “inactive” each time.
As to `N[C@H](C(=O)N[C@@H]1C(=O)N2C(C(=O)O)=C(Cl)CS[C@@H]12)c1ccccc1`, the Potency result in [7] and in [8] was “inactive” each time.
For the compound `CC(=O)O[C@@H](C)C[N+](C)(C)C`, the Potency entry in [8], in [9], in [1], in [12], in [2] and in [13] was “inactive” in each case. The Potency result in assay [3], in assay [4], in assay [5], in assay [14] and in assay [6] was “inactive” throughout.
In the case of `O=C(O)CNC(=O)[C@@H](CS)Cc1ccccc1`, the Potency entry in [7] and in assay [8] was “inactive” throughout.

The values are drawn from PubChem BioAssay (NCATS).
